DT40 TDP1 CPT: growth inhibition of DT40 Tdp1-/-;hTDP1 cells with camptothecin (screen for TDP1 inhibitors). Potency, µM (titrated, usually from 46.2 µM), for the others: at the top dose activity change, negative = growth inhibition, actives largely listed as inhibitors. chicken DT40 Tdp1-/-;hTDP1 cells + 20 nM CPT, ATP luminescence, 48 h. 420,000 tested, 12% active; further: potency means the concentration at half of the fitted maximal effect; nearly all actives have a fitted effect of over 55% in size
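Chicken DT40 Tdp1-/- cells stably complemented with human TDP1 were seeded at 400 cells/well in medium containing 20 nM camptothecin, exposed to pin-transferred compounds, and grown at 37 °C for at least 48 hr. Viability was read as ATP luminescence.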
IL-1B inflam inh: inflammasome signaling inhibition, IL-1 beta readout. THP-1 LPS/ATP IL-1B secretion, AlphaLISA, 16 h; stronger effect = lower value. activity change, % at 57.5 µM. 360,000 tested, 4.7% active. AID 743279; in the data active means activity change below about -50%; inconclusive means mostly about -30% to -49%
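THP-1 cells pretreated 1 hr with compounds (up to 57.5 uM final), then stimulated with LPS (250 ng/mL final) plus ATP (1.25 mM final); secreted IL-1B measured by AlphaLISA after 16 hr, decreased signal indicating inhibition.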
DT40 TDP1 no CPT: qHTS for Inhibitors of human tyrosyl-DNA phosphodiesterase 1 (TDP1): qHTS in cells in absence of CPT | 420,000 tested, 15% active | DT40 Tdp1-/- hTDP1 cells, no CPT, ATP luminescence, 48 h | Potency, µM (highest dose often 46.2 µM), without a hit: top-dose activity change, negative = growth inhibition, most hits filed as inhibitors; further: potency means the concentration at half of the fitted maximal effect; nearly all actives have a fitted effect of over 55% in size
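Stably hTDP1-transfected Tdp1-null chicken DT40 cells were treated with library compounds minus camptothecin and grown for at least 48 hr at 37 °C, after which cellular ATP was quantified by luminescence.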
HT1080-NT tox: kills 2HG-producing HT-1080-NT fibrosarcoma cells; HT-1080-NT fibrosarcoma viability, CellTiter-Glo ATP luminescence, 48 h; Potency, µM (series often up to 46.1 µM), for the others: top-dose activity, negative = less viability, actives largely listed as cytotoxic; 360,000 tested, 1.6% active; AID 686970;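 further: NT is the 2HG producing partner of a matched IDH1 knockdown line; potency means the concentration at half of the fitted maximal effect; 0% = DMSO-treated cells and -100% = media-only wells without cells; nearly all actives have a fitted effect of over 55% in size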
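Read-out is CellTiter-Glo luminescence after 10 minutes at room temperature, following 48 hours' compound treatment of HT-1080-NT cells (750 cells/well, RPMI, 5% FBS, 37 degrees C).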
HT1080 IDH1KD tx: HT-1080 IDH1 knockdown cell toxicity (counter line); HT-1080 IDH1 knockdown viability, ATP luminescence, 48 h; Potency, µM (top dose mostly 46.1 µM), for inactives: top-dose activity, negative = toxicity, most hits filed as cytotoxic; 360,000 tested, 2% active; AID 686971;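 further: potency means the concentration at half of the fitted maximal effect; 0% = DMSO wells and -100% = cell-free medium wells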
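In this qHTS, HT-1080 cells depleted of IDH1 are exposed for 48 h at 37 °C to compound titrations. Toxicity is scored from CellTiter-Glo luminescence, with DMSO as full viability and medium alone as none.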
* marks the source's active call; other numbers are inactive results; i = inactive; ? = inconclusive; . = not tested or not shown; [ ] = another dose, or the depositor's remark. A selection: hits, their analogues and other compounds. The true share with any hit is near 19%. Unless noted, the call rests on the fitted dose curve; in most records, active means well fitted curve in the direction sought with a large enough effect; inconclusive means small, poorly fitted or top-dose-only effect, or another doubt; inactive means no such curve, though single readings can be large; an effect the other way counts as inactive or inconclusive. Unless noted, on the % scale 0 is the no-effect control and ±100 the full control effect.

SMILES | DT40 TDP1 CPT | IL-1B inflam inh | DT40 TDP1 no CPT | HT1080-NT tox | HT1080 IDH1KD tx
Cc1nc(NCc2cnn(C)c2)sc1-c1ccn(-c2cccc(F)c2)n1 | 22%[9.04 µM] | . | -24% | . | .
COCCCC1CCN(C(=O)c2cc(COc3ccc(C)nc3)on2)CC1 | 18µM* | 24 | 10µM* | ? | -13%
COc1cc(C#Cc2c(-c3cncn3C)n(C)c3ccc(-c4ccc(OC)nc4)cc23)cc(OC)c1 | 16µM* | -11 | ? | -22% | -7%
CCC(C)c1ccc(S(=O)(=O)N2CCN(C(=O)c3ccc(Cl)c(S(=O)(=O)N4CCOCC4)c3)CC2)cc1 (stereo not given) | ? | 12 | 18µM* | -10% | -27%
Clc1cccc(-n2ncc3c(NCCCn4ccnc4)ncnc32)c1 | 21µM* | . | ? | . | .
COc1cccc(Nc2nc(NCCO)c3ccccc3n2)c1 | 4.6µM* | . | 21µM* | ? | ?
Cc1ccc(S(=O)(=O)C(CNC(=O)C(=O)NCCc2ccccc2)c2cccs2)cc1 (stereo not given) | 16µM* | . | 15µM* | . | .
CC(C)(C)C(=O)CC1(O)C(=O)N(Cc2ccccc2)c2ccccc21 (stereo not given) | 0% | -7 | -14% | 1% | -1%
COc1cc(SC)ccc1C(=O)Nc1cc(C)c(OCC(=O)N2CCOCC2)c(C)c1 | ? | 15 | 23µM* | 2% | 2%
COc1ccc(NC(=O)c2cccc(NC(=O)c3ccccc3)c2)cc1 | -35% | ? | ? | -5% | -20%
CCC1(c2ccc(OC)cc2)NC(=O)N(CC(=O)c2ccc3c(c2)OCCO3)C1=O (stereo not given) | -23% | -14 | ? | -3% | -1%
Cc1ccc(OCCn2c(C)nc3ccccc32)cc1 | ? | ? | ? | -10% | ?
C=CCn1c(O)c(N=NC(=S)Nc2ccccc2C)c2cc(S(=O)(=O)N3CCOCC3)ccc21 | 3.3µM* | -1 | 0.73µM* | ? | ?
O=[N+]([O-])c1ccccc1N=Nc1c(O)[nH]c2ccc(F)cc12 | 13% | 21 | 10% | 8% | 15%
Nc1ccc(C(=O)O)cc1S(=O)(=O)O | ? | 12 | 5.8µM* | 8% | 13%
O[C@H]1C[C@H](c2ccc(Cl)cc2)N(Cc2cccs2)C[C@@H]1n1cc(-c2ccc(F)cc2)nn1 | ? | -25 | ? | ? | ?
Cn1c(=O)c2[nH]c(N3CCCCC3)nc2n(C)c1=O | 21µM* | 29 | 1% | 4% | 1%
O=C(CC[C@H]1O[C@@H](n2ccc(=O)[nH]c2=O)[C@H](O)[C@@H]1O)NC1CCN(Cc2ccccc2)C1 (stereo not given in full) | 19% | 0 | -1% | 18% | 19%
CCC(=O)c1ccc(OCC(O)Cn2nnc3ccccc32)cc1 (stereo not given) | -8% | 13 | -21% | 0% | 0%
N#Cc1cc2c(=O)n3ccccc3nc2n(-c2ccccc2Cl)c1=O | 7.3µM* | -3 | ? | ? | ?
COCCCNCCOc1ccccc1-c1ccccc1 | 13% | -30 | ? | -4% | 2%
COCCNC(=O)c1ccc(NC(=O)N2CCCCc3ccccc32)cc1 | -5% | . | -10% | . | .
CCCc1c(C(=O)NNc2cccc(Cl)c2)cnn1-c1ccccc1 | ? | -28 | ? | -1% | -23%
COc1ccc2[nH]c(=O)c(CN(CCO)S(=O)(=O)c3c(C)ccc4nsnc34)cc2c1 | -3% | -18 | -24% | 13% | 13%
CCC(C)Sc1cccc(-c2nc3cc(C)ccn3c2NCc2ccccc2)c1 (stereo not given) | 23µM* | -73* | ? | 21µM* | 26µM*
SMILES | DT40 TDP1 CPT | IL-1B inflam inh | DT40 TDP1 no CPT | HT1080-NT tox | HT1080 IDH1KD tx
O=c1c(-c2ccc(Cl)cc2)nc2cnc(N3CCOCC3)nc2n1-c1ccccc1 | 11% | . | -12% | . | .
C=CCOC(=O)C1=C(C)NC(SC)=C(C#N)C1c1cccs1 (stereo not given) | ? | -12 | ? | 9.2µM* | 18µM*
[O-]/[N+](=C\C=C\c1ccccc1)c1ccccc1 | -15% | 9 | ? | 2% | 0%
COc1ccccc1N1CCN(C(=O)c2ccc(Cl)c(S(=O)(=O)N3CCOCC3)c2)CC1 | 26µM* | -2 | ? | 0% | -2%
COc1cccc(NC(=O)N(C)C[C@H]2Oc3cc(Br)ccc3S(=O)(=O)N([C@H](C)CO)C[C@H]2C)c1 | ? | -27 | ? | -8% | 0%
COc1ccc(C)cc1NS(=O)(=O)c1ccc2c(c1)n(C)c(=O)n2C | -2% | 24 | ? | -2% | 0%
Cc1ccc2[nH]cc(CCNC(=O)c3ccc4c(c3)OCO4)c2c1 | -19% | -53* | -26% | 13% | 12%
CN1CCN(C2(CNC(=O)c3ccc([N+](=O)[O-])cc3)CCCCC2)CC1 | -7% | . | -1% | . | .
Cc1nc(C(=O)Nc2ccccc2)sc1C(=O)Nc1ccccc1 | 18µM* | -24 | ? | -13% | 2%
Cc1ccc(NC(=O)C2=COCCO2)cc1S(=O)(=O)N1CCOCC1 | 7% | 0 | -28% | -3% | -3%
CC(C)CCNC(=O)c1ccccc1SCC(=O)NC1CCCCCCC1 | 23µM* | -4 | ? | 2% | -5%
COc1ccc(N(CC(=O)N2CCN(c3ccccc3)CC2)S(=O)(=O)c2c(C)nn(C)c2C)cc1 | 4% | . | ? | . | .
CC(C)COc1ccc(C(=O)Nc2cccc(-c3nc4ccccc4[nH]3)c2)cc1 | 18µM* | . | 21µM* | . | .
CCCCNC(=O)c1nc(C2CCN(S(=O)(=O)c3ccc(S(C)(=O)=O)cc3)CC2)oc1-c1ccccc1 | 5.8µM* | -26 | 13µM* | -2% | 2%
CC(C)c1cnc2c(c1SCC(=O)N1CCCCC1)c(=O)n(C)c(=O)n2C | 23µM* | . | ? | . | .
COc1ccc(C(=O)NCC(=O)N2CCN(c3ccccc3)CC2)cc1 | -13% | -2 | -8% | 19% | 19%
Cc1c(Cc2ccccc2)c(=O)oc2cc(OCC(=O)N3CCC(C(N)=O)CC3)ccc12 | ? | 25 | ? | 2% | -7%
O=C(NCc1ccccc1Cl)c1ccc(NC(=O)N2CCCCc3ccccc32)cc1 | -3% | . | -9% | . | .
Cc1ccc(Cn2c(C(CO)Nc3nc(-c4ccc(F)cc4)cs3)nc3ccccc32)cc1 (stereo not given) | ? | -69* | 16µM* | ? | ?
CCOc1ccc(CC(=O)NC2CC(=O)N(c3ccc(C)c(C)c3)C2)cc1 (stereo not given) | -26% | . | ? | . | .
CC1CN(Cc2ccco2)C(=S)NC1=O (stereo not given) | 8% | 2 | -3% | 8% | 16%

Screens: PubChem, National Center for Advancing Translational Sciences (NCATS)
